# Measurements from PubChem BioAssay AID1779 (Sanford-Burnham Center for Chemical Genomics, 2009).
# The whole screen tested about 290,000 compounds, of which about 160 (0.055%) were called active. What follows is part of a selection rich in actives, with near analogues and random picks from the rest. Values without a mark were called inactive. Cut-off read from the data, not from the text of the source: active = inhibition above about 50%; inactive = the rest.
# Biological target: Tyrosine-protein phosphatase non-receptor type 22 (Homo sapiens) (UniProt Q9Y2R2)
# Assay: inhibitors of LYP phosphatase, biochemical, fluorescence intensity, uHTS (AID 1779);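 note: plate controls were vehicle with enzyme for no effect and no enzyme for full effect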
# Conditions: recombinant LYP phosphatase, at 11.5 µM, hits give high values
# Tyrosine-protein phosphatase non-receptor type 22 (Homo sapiens), sequence (Q9Y2R2 whole entry, looked up): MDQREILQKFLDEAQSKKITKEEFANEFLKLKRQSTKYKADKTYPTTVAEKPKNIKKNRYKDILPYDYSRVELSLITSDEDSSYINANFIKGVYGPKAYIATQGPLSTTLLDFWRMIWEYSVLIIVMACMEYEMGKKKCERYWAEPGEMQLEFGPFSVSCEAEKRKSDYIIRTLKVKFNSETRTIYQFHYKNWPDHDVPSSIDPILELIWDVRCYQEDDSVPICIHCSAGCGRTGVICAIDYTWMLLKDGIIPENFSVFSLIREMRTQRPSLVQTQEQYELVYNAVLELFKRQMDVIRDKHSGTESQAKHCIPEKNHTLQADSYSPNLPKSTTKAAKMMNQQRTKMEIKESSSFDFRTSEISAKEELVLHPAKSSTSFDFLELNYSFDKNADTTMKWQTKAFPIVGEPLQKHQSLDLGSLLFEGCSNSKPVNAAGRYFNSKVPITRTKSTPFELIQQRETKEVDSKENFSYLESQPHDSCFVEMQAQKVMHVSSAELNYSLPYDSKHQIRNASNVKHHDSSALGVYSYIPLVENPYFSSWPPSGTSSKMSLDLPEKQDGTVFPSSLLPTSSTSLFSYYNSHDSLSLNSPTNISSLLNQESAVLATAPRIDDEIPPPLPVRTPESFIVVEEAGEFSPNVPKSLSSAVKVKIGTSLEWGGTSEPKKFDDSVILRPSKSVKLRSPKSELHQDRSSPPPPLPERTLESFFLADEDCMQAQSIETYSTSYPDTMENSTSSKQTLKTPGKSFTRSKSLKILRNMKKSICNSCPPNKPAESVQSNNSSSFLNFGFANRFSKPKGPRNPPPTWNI
row,SMILES,inhibition
1,COc1ccc2[nH]c(=O)c(CN(c3ccccc3OC)S(=O)(=O)c3ccccc3)cc2c1,-5.9%
2,COc1ccc(Cl)cc1-c1nc(N)nc(NC2CCCCC2)n1,58.1% (active)
3,Cn1c(SCC(=O)N2CCN(c3ccccc3)CC2)nnc1-c1ccco1,-8.2%
4,NC(=O)Nc1ccccc1C(=O)NCCc1ccccc1,65% (active)
5,Cc1ccc(S(=O)(=O)c2nc(-c3ccccc3)oc2NCCN2CCOCC2)cc1,67.9% (active)
6,COc1cc2c(C#N)c(N3CCCC3)nc(N)c2c(N)n1,-2.4%
7,CCc1nc2cc(Cl)c(Cl)cc2[nH]1,-3%
8,NC(=O)c1nn(-c2ccccc2)nc1NC(=O)CSc1nnnn1-c1ccc(Cl)cc1,5.7%
9,CCOc1ccccc1NC(=O)CSc1nnc(Cc2cccn2C)n1-c1ccc(F)cc1,64.9% (active)
10,COc1ccc(NC(=O)CS(=O)CC(=O)NCC2OCCc3ccccc32)cc1 (centres undefined),-5.2%
11,CCc1ccc2c(CC(=O)Nc3nnc(C4CC4)s3)coc2c1,-7.3%
12,COc1cc(/C=N/NC(=O)c2cc(-c3ccccc3OC(C)C)nc3ccccc23)ccc1O,4.4%
13,Cc1nn(C)c(C(=O)N/N=C/c2cccnc2)c1Cl,-2.8%
14,O=C(NC1CCSc2ccccc21)c1ccc(C(F)(F)F)cc1 (centres undefined),-7.3%
15,C=CCNc1nc(C(F)(F)F)nc2c1nnn2Cc1ccccc1Cl,-2.4%
16,COc1cccc(CNC(=O)c2csc3c2CCCC3)c1,-8.1%
17,CN(C(=O)COc1cc(C(F)(F)F)nn1C)c1ccccc1,-13.5%
18,C=CCc1ccc(OC)c(OC)c1,-8.6%
19,Cc1nn(Cc2cccc(C(=O)NCC(C)C)c2)c(C)c1Br,-3.3%
20,O=C(CCN1C(=O)c2ccccc2S1(=O)=O)Nc1ccccc1O,-0.2%
21,Clc1ccc2scc(CN3CCCCC3)c2c1,-6.7%
22,Cc1cc(=O)n2c(n1)NC(Nc1cccc(C)c1C)=NC2c1ccc(F)cc1 (centres undefined),-3.8%
23,Cc1ccc(CNC(=O)c2cncc(Br)c2)cc1,-2.9%
24,COc1cc(SC#N)ccc1N=Cc1c(C)[nH]n(-c2ccc(C)cc2C)c1=O,-3.1%

row,SMILES,inhibition
1,CCCOc1ccc(/C=N/NC(=O)CSc2ccccn2)cc1OC,0.2%
2,NC(=O)C(c1cccc(Cl)c1)c1ncc(C(F)(F)F)cc1Cl (centres undefined),-10.5%
3,O=C(Nc1ccccc1)C1=C[C@@H](C2CCCCC2)C[C@@H](OCCCCO)O1,2.1%
4,CC(=O)c1ccc2c(c1)C1C=CCC1C(C(=O)O)N2 (centres undefined),3.3%
5,Cc1ccc(CNS(=O)(=O)c2ccc(C(C)(C)C)cc2)n1C,-5.6%
6,CC(=O)N1CCc2c(sc3c2c(=O)n(-c2ccccc2)c(=O)n3CC(=O)NCC2CCCO2)C1 (centres undefined),-11%
7,COc1ccc(N2CCN(CCOc3ccc4c(C)cc(=O)oc4c3)CC2)cc1,67.7% (active)
8,CCC(C)NCCOCCOc1ccc(Cl)c(C)c1C (centres undefined),76.9% (active)
9,C=CCC(C(=O)OC)(C(=O)OC)c1ccccc1[N+](=O)[O-],-9.5%
10,CC(=O)CCn1cnc([N+](=O)[O-])n1,-3.7%
11,COc1ccc2c(C)cc(N3CCOCC3)nc2c1,-0.1%
12,COc1ccc(C(=O)NCCNC(C)=O)cc1S(=O)(=O)NCc1ccc(Cl)cc1,-8.9%
13,CCN(CCO)Cc1csc2ccc(Br)cc12,-8.6%
14,Cc1ccc2[nH]c(=O)cc(C(=O)OCC(=O)c3ccccc3)c2c1,70.6% (active)
15,O=C(N/N=C/c1ccccn1)c1ccc(Cl)cc1,-5.3%
16,Cc1ccc2c(c1)N(C(=O)CCC(=O)NCc1cccc(Cl)c1)CC(C)O2 (centres undefined),-4%
17,COC(=O)c1ccc2c(c1)NC(=O)C(N1CCCCC1)S2 (centres undefined),1%
18,CC(=O)N1c2c(cc(Br)cc2S(=O)(=O)N2CCOCC2)CC1C (centres undefined),51.5% (active)
19,COc1ccc(C2CC(c3cccs3)=NN2C(=O)CSc2nncn2C)cc1OC (centres undefined),7.7%
20,CCCc1nc2ccc([N+](=O)[O-])cc2[nH]1,-5.4%
21,CCCC(=O)NC(=S)Nc1ccccc1F,-10.5%
22,CCNC(=S)N/N=C(\C)c1ccc2ccccc2c1OC(F)F,4%
23,O=S(=O)(/C=C/c1ccccc1)NC1CCCCCCC1,-7.9%
24,Cc1ccc(C)c(CN2C(=O)COc3ccc(C(=O)c4ccccc4C(=O)O)cc32)c1,57.9% (active)

row,SMILES,inhibition
1,Nc1ccc(N2CCN(CCCCN3C(=O)C4CCCN4C3=O)CC2)cc1 (centres undefined),-25%
2,CCOC(=O)CC1(NC(=O)c2cc(COc3cccc(OC)c3)on2)CCCCC1,4.4%
3,CC(C)=NOCc1ccc(-c2cn([C@@H]3COC[C@H]3O)nn2)cc1,-2.9%
4,C=CCN(CC=C)C(=S)NC(=O)/C=C/c1ccc(OC)cc1,8.3%
5,Cc1ccc(C(C(=O)NC2CCCC2)N2CCc3ccccc32)cc1 (centres undefined),0.4%
6,CC(=O)Nc1ccc(NC(=O)CSc2ccc(-c3sc(C)nc3C)nn2)cc1,-10.3%
7,Cc1nc2ccccc2cc1C(=O)NCc1ccco1,1.1%
8,COc1ccc(-c2nnn(CC(=O)N(CCCO)C(C(=O)NC3CCCC3)c3ccncc3)n2)cc1 (centres undefined),-4.7%
9,Cn1c(SCC(=O)N2CCN(c3ccccc3)CC2)nnc1-c1ccccc1,-8.4%
10,Cc1cccn2c(=O)c3cc(C(=O)NC4CCCCC4)c(=N)n(CCN4CCOCC4)c3nc12,-35.6%
11,Cc1cc(C)n(C(C)CNS(=O)(=O)c2ccccc2)n1 (centres undefined),-6.8%
12,Cc1cc(/C=N/n2cnnc2)c(O)c([N+](=O)[O-])c1,-3.1%
13,C=CCc1cccc2cc(C(=O)Nc3ccc(S(=O)(=O)Nc4nnc(CC)s4)cc3)c(=O)oc12,71.3% (active)
14,COc1cc2c(C(=O)Nc3ccccc3F)cn(C)c(=O)c2cc1OC,-10.5%
15,CC(C)Cn1c(-c2ccco2)n[nH]c1=S,-1.3%
16,O=C(N/N=C/c1ccccn1)c1ccccc1,2.8%
17,Cc1cc(C(=O)NCCCN2CCCC2=O)cs1,75.4% (active)
18,CSC1=NCCN1CCOc1ccccc1,-8.5%
19,O=C(O)c1ccc(-n2c(=O)c3ccccc3c3ccccc3c2=O)cc1,-4%
20,O=C(CCN1C(=O)C2CC=C(Cl)CC2C1=O)NCc1ccco1 (centres undefined),55.2% (active)
21,CSc1ccccc1NC(=O)CSc1nnc(Cc2ccccc2)o1,-12.7%
22,CCC(=O)N1CCc2nc(-c3ccccc3)sc2C1,-5.1%
23,O=C(COc1ccc(S(=O)(=O)N2CCOCC2)cc1Cl)NCC1CCCO1 (centres undefined),-12%
24,CCOC(=O)C(C(=O)NCC1CCCO1)C1CCCCC1 (centres undefined),-4.2%

row,SMILES,inhibition
1,COc1cccc(C2C(C(=O)c3cc4ccccc4o3)=C(O)C(=O)N2c2cc(C)on2)c1 (centres undefined),-8%
2,CCCOc1ccc(CN2CCOCC2)cc1OC,-8%
3,COC(=O)CSCC(=O)Nc1nnc(-c2cccc(C)c2)s1,5%
4,O=[N+]([O-])c1cc(Cl)cc(/C=N/n2cnnc2)c1O,3.8%
5,COc1cc(/C=C2\SC(=O)N(c3cccc(Cl)c3)C2=O)cc([N+](=O)[O-])c1O,92.2% (active)
6,CC(C)CC1=NN(C(=O)c2ccco2)C(O)(C(F)(F)F)C1 (centres undefined),-6.1%
7,COc1cc(/C=N\NC(=O)c2ccc(-c3ccccc3)cc2)ccc1OCC(N)=O,3.2%
8,O=C(NCCc1ccccn1)C1CCN(S(=O)(=O)c2ccc(Cl)cc2)CC1,-6.8%
9,COc1ccccc1CNC(=O)CCC(=O)N1CCOc2ccc(C)cc21,-4.7%
10,COC(=O)C1CCN(CCCOc2ccc(CN3CCN(c4ccc([N+](=O)[O-])cc4)CC3)cc2)CC1,-8%
11,CC1=NN(C(=O)c2ccc(Cn3cc([N+](=O)[O-])cn3)cc2)C(O)(C(F)(F)F)C1 (centres undefined),-3.4%
12,COC(=O)C(C(=O)NCC1CCCO1)C1CCCCCC1 (centres undefined),86.6% (active)
13,Cc1ccc(S(=O)(=O)NC(=O)Nc2nnc(C3CC3)s2)cc1,-9.1%
14,CCN(CC)C(=O)c1sc(NC(=O)Cc2ccccc2)c(C#N)c1C,-7.8%
15,O=C(O)CCCNc1cc(N2CCC3(CC2)OCCO3)c2noc3c2c1C(=O)c1ccccc1-3,75.6% (active)
16,Cc1occc1C(=O)NNS(=O)(=O)c1ccc(Cl)cc1,71.2% (active)
17,N#Cc1c(/N=C\c2ccc(O)c([N+](=O)[O-])c2)sc2c1CCCC2,7.9%
18,COc1cccc(N(C(=O)c2snc(C(N)=O)c2N)C(C(=O)NCC2CCCO2)c2cccs2)c1 (centres undefined),-2%
19,Cc1ccc(CNC(=O)CN2CCN(c3ccc(F)cc3)CC2)cc1,1.2%
20,COc1ccc(C(C(=O)NC2CCCC2)N2CCc3ccccc32)cc1 (centres undefined),88.2% (active)
21,COc1ccc(NC(=O)CN2C(=O)/C(=C3\SC(=S)N(CCC(=O)O)C3=O)c3ccccc32)cc1,69.2% (active)
22,CC(Oc1ccc([N+](=O)[O-])cc1Cl)C(=O)Nc1ccc(C(N)=O)cc1 (centres undefined),-5.5%
